The whole screen tested about 69,000 compounds, of which about 8,600 (12%) showed an effect of 50% or more. The entries come from a sample that favours strong results as a whole.
Tested on: Plasmodium berghei
Assay: Screen against P. berghei liver stage (PbLuc), transformed with Luciferase, at 10uM
Format: functional, HepG2
Conditions: tested at 10 uM

SMILES | INHIBITION [%]
O=C(NCC1CC1)[C@H]1C[C@H]2CN(C(=O)NCC3CCCCC3)C[C@@H]1O2 | 20.1
Cc1nc(CCN2CCCCC2)n(-c2ccc(F)cc2)n1 | -8.19
Cc1nc([C@@H]2C[C@@H]3CCN(C(=O)c4ccsc4)C[C@H]3O2)no1 | 18.5
COc1cccc(-c2cc(C(=O)N3N=C(C)CC3(O)C(F)(F)F)[nH]n2)c1 (stereo not drawn) | 38.3
O=C(c1ccccn1)N1C[C@H]2CC[C@@H](C1)N(C(=O)CCC(F)(F)F)C2 | 6.33
COCCN1CCCN(C(=O)NC(C)Cn2ccnc2)CC1 (stereo not drawn) | 26.3
Cc1ccc2cc(C(=O)N3CCN(C(=O)N(C)C)CC3)ccc2n1 | 70.3
Clc1cccc(-c2noc(CCN3CCN(c4ccncc4)CC3)n2)c1 | 61.8
CCc1cc(CNC(=O)NCc2ccc(N3CCCCC3)cc2)on1 | 51.1
CCC(CN1CCCC1)n1cncc1-c1cnn(-c2ccccc2)c1 (stereo not drawn) | 33.95
Cn1nnc2c1CCN(Cc1ccncc1)C2COCC1CC1 (stereo not drawn) | 35.4
CC(C)NC(=O)CN1CCN(CC2CCOc3ccccc3C2)CC1 (stereo not drawn) | -19.8
O=C([C@H]1COC[C@H]2CN(C3CCOCC3)C[C@H]21)N1CCC(F)CC1 | -20.4
O=C(Cn1ccc2ccc(Br)cc21)NC[C@@H]1CCCN2CCCC[C@H]12 | 37.1
CCOc1ccc(NC(=O)C2OC(c3cccs3)=NN2C(C)=O)cc1 (stereo not drawn) | 11.5
Cc1cnc(C(=O)N2CCCC(c3c(C)c(=O)nc4n3CCC4)C2)cn1 (stereo not drawn) | -17.7
CC(C)Nc1nc(N2CCOCC2)nc2c1CN(CC(=O)N(C)C)CC2 | 20.5
CCNc1nc(C(=O)N(C)Cc2nc(CC)no2)cs1 | 53.4
CN1CCCC1c1cccc(Cc2ccc(F)cc2)n1 (stereo not drawn) | 100
CCS(=O)(=O)NCc1nc(C)cc(N2CCCCC2)n1 | 75.2
COC[C@@]12CCO[C@@H]1CCN(Cc1ccccc1OC)C2 | 51.2
CSc1cccc(CN(C)C(=O)c2ccc(C3CCCNC3)cc2)c1 (stereo not drawn) | 9.56

SMILES | INHIBITION [%]
COCC(=O)N1CCC(c2cc(N(C)C)cc(C)n2)CC1 | 44.3
CCCn1nc2c(cc1=O)CN(Cc1cc(C)on1)CC2 | 40.1
COc1cc(CN2CCC3(CC2)[C@H](O)C[C@@H]3OCCO)ccc1F | 51.1
COc1ncccc1CNC(=O)c1cnccn1 | -12
O=C(O)[C@]12CCCN(Cc3ccoc3)C[C@H]1CN(c1ncccn1)C2 | 7.24
COC(=O)c1cccc(CNC(=O)c2cc(C(C)C)n(C)n2)c1 | -55.1
Cc1ccc2c(n1)N(C)CCN(Cc1cnn(C)c1)C2 | 49.4
Cc1nnc2n1CCN(Cc1nc3c(F)cccc3[nH]1)C2 | -43.5
COc1cc(N2C[C@H]3CN(C(=O)c4cccnc4)C[C@H]3C2)ncn1 | 0.164
CCn1nc(C)c(C(=O)Nc2ccc3c(c2)C(C)(C)C(=O)N3C)c1C | 23.4
Cc1noc(C[C@@H]2COC[C@H]3CN(C(=O)C4=CCCC4)C[C@@H]23)n1 | 34.9
O=C(NCCN1CCOCC1)c1ccn(COc2ccc(F)cc2)n1 | -8.9
CN1CCOC(C)(C(=O)Nc2nc(C(C)(C)C)cs2)C1 (stereo not drawn) | 7.5
COc1ccc(-c2cc3nn(CC(N)=O)c(=O)n3c(C)n2)cc1 | 14.3
Cn1nnc2c1CCN(Cc1ccncc1)C2COCc1ccccc1 (stereo not drawn) | 17.2
CN1CCOC(CNC(=O)CCCc2ccccc2)C1 (stereo not drawn) | -4.15
CC(C)CN1CC[C@H]2OCC[C@@H](C(=O)N3CCCO3)[C@@H]2C1 | 47.9
Fc1cnc(N2C[C@H]3CCC[C@@]3(COc3ccccn3)C2)nc1 | 76.6
O=C(NCCNS(=O)(=O)c1cccc(Cl)c1)C1CCCO1 (stereo not drawn) | 38.9
CS(=O)(=O)N1C[C@H]2CC[C@@H](C1)N(CCC(=O)NCc1ccccc1F)C2 | -7.02
CC(C)OCCS(=O)(=O)N1CCN(Cc2cccn2C)CC1 | 4.1
Cn1nccc1C(=O)Nc1cc(C(F)(F)F)c[nH]c1=O | 17.68

SMILES | INHIBITION [%]
O=C(NCC1CC1)[C@@H]1CCO[C@@H]2CCN(Cc3ccsc3)C[C@H]21 | -9.71
Cc1nn(C)c(C)c1NC(=O)CN1CCCC1c1c(C)nn(C)c1C (stereo not drawn) | 28.8
CCCS(=O)(=O)N1CCC(NC(=O)c2ccc(Cl)s2)CC1 | 21
CCc1noc(CN2CCC(NC(=O)c3ccc(C)s3)CC2)n1 | -30
Cc1cncc(C(=O)N2CCC3(CCCN(c4nncs4)C3)C2)c1 (stereo not drawn) | 41.2
CCOc1cccc(C(=O)N(CCC#N)Cc2ccccn2)c1 | 51.7
CN(CC1CCN(CCO)CC1)CC(O)c1ccc(F)cc1F (stereo not drawn) | 59.1
CN1CCC(N(Cc2ccncc2)C(=O)COCC2CCCCO2)CC1 (stereo not drawn) | 17.2
c1cncc(COCC2CN(Cc3ccco3)Cc3nccn3C2)c1 (stereo not drawn) | -6.39
Fc1cccc(N2C[C@H]3CCN(c4cccnc4)C[C@H]3C2)c1 | 50.5
CCN1C[C@@H]2CN(c3cc(OC)ncn3)CCC[C@]2(C(=O)O)C1 | 47.5
CNc1nc(CNC(=O)Nc2cc(Cl)ccc2F)cs1 | -41.85
CCN1C[C@H]2C3(CCN(S(=O)(=O)CC)CC3)CC[C@@]2(C(=O)N(C)C)C1 | 13.7
CC(=O)N1CCCN(c2nccc(-c3cn(C)nc3C)n2)CC1 | 4.2
Cn1cc(C2CCCN2C(=O)Cn2ccc3ccccc32)cn1 (stereo not drawn) | 23.1
Cc1cc(C)n(CC2CCCN2C(=O)Cc2c(C)nc(C)[nH]c2=O)n1 (stereo not drawn) | 2.3
O=C(CCc1ccc(-n2cnnn2)cc1)Nc1nncs1 | 40.6
CC(C)CNC(=O)C1=NOC2(CCN(Cc3ccc(C(C)C)cc3)C2)C1 (stereo not drawn) | 80.2
CCS(=O)(=O)N1CC(=O)N(CCCc2ccccc2)CC(O)C1 (stereo not drawn) | 26.8
CC1(c2ccc(Br)cc2)CC(=O)N(CCC#N)C1=O (stereo not drawn) | -12.2
CC(C(N)=O)N1CCc2onc(-c3cccc(F)c3)c2C1 (stereo not drawn) | 18.2
c1cnn(CC2CCCN2Cc2cn3ccsc3n2)c1 (stereo not drawn) | 28

SMILES | INHIBITION [%]
NCC1(c2cccc(Br)c2)CCOCC1 | -51.5
Cc1cc2nc(C(C)C)cc(N(C)CC3CCN(C(C)C)C3)n2n1 (stereo not drawn) | 27.6
Cc1ccc(NC2CCN(C(=O)CCn3nc(C)cc3C)CC2)nn1 | 15.4
COc1nn(C)c2c1CCCN(C(=O)c1cccn1C)C2 | 8.67
CC1CN(Cc2cccc(C#N)c2)CCN1c1ccc2nncn2n1 (stereo not drawn) | 53.5
COc1ccccc1CN(Cc1cccnc1)Cc1c[nH]c(C)n1 | 12
O=C(NCc1nc(NC2CCCC2)c2cc(Cl)ccc2n1)c1cscn1 | 54.6
CCc1nnc2n1CCN(C(=O)c1cc3ccccc3[nH]1)C2 | 18.2
Cc1ccc(CC(=O)N2CCCC(c3cc(C(N)=O)[nH]n3)C2)cn1 (stereo not drawn) | 39.35
COCCNC(=O)CCn1ncc2c(Cl)cccc21 | 55.7
CCc1cnc(C)nc1NCCSc1nnc(C)n1CC | 55.7
CCC(=O)N(C)C1CCN(Cc2ncc(C)c(OC)c2C)CC1 | 10.8
CC1CN(C)CCN1C(=O)c1ccn(-c2cccc(F)c2)n1 (stereo not drawn) | 51.1
Cc1csc(N(C)C(=O)C(c2c(F)cccc2Cl)N(C)C)n1 (stereo not drawn) | 9.04
CC(=O)N[C@@H]1CN(C(=O)CC2CCOCC2)C[C@H]1O | -5.8
CC(C)(C)NC(=O)c1ccn(COc2c(Cl)cccc2Cl)n1 | 20.9
CCN(CC)C(=O)c1cnc(Sc2nccn2C)c(Cl)c1 | 48
COCCOCC(=O)Nc1ccc(C)cc1F | -29.2
Cc1nc2c(N(CCC(N)=O)CCc3ccccc3)ncnc2o1 | 19.2
Cc1noc(C)c1CNc1cccc(C(=O)N(C)c2ccccc2)c1 | 59.1
Cc1ccoc1C(=O)N1CCn2nnc(COc3cccnc3)c2C1 | 17.1
CCc1nc(CN2CCCN(C(=O)C(CC)OC)CC2)cs1 (stereo not drawn) | -4.94

SMILES | INHIBITION [%]
CC(C)N1CCCC2(CCN(C(=O)COCC(F)(F)C(F)F)C2)C1=O (stereo not drawn) | 50.2
Cc1ccc(CNC(C)c2ccc(N3CCN(C)CC3)c(F)c2)o1 (stereo not drawn) | -11
CN(C)CCn1c(=O)oc2ccc(NC(=O)N3CCCCCC3)cc21 | 17.5
CNC(=O)NCC(=O)N(C)C(c1ccc(Cl)cc1)c1cccnc1 (stereo not drawn) | 35.1
CC(C)(O)CN1CCN(C(=O)c2ccc3c(c2)COC3)CC1 | -1.14
Cc1nccn1CCCNc1nccnc1C#N | 12.9
Cc1ccc(N2CCCC(c3[nH]ncc3-c3ccccc3)C2)nn1 (stereo not drawn) | 56.2
CC(C)n1cnnc1CN(C)C(=O)C1CCCN(CC(N)=O)C1 (stereo not drawn) | 4.25
Cc1cc(N2CCC3(CCCN(CCO)C3=O)C2)nc2cc(Cl)ccc12 (stereo not drawn) | 16.1
c1coc(-c2nnc(CN(Cc3cccs3)CC3CCCO3)o2)c1 (stereo not drawn) | 16.6
CS(=O)(=O)CC(=O)N1C[C@H]2CCC[C@@]2(COCc2ccncc2)C1 | 31.2
CC(C)c1nc(CN(C)Cc2ccc(F)cc2)cs1 | 20.4
CCCc1nc(C)c(CN2CC3(CCOC3)CCC2=O)s1 (stereo not drawn) | 33.7
O=C(c1cccnc1Oc1ccc(Cl)cc1)N1CC[C@@H](O)C1 | 11.5
COc1cccc(C(=O)N2CCOC3(CCCN(C(C)=O)C3)C2)c1 (stereo not drawn) | 33.4
CN(C)C(=O)c1nn(C)c2c1CN(Cc1ccc(F)cc1)C2 | 31.7
COC(=O)C(C)(C)NC(=O)c1cnc(C(C)(C)C)s1 | 25.1
COCCN(CCC#N)Cn1cc(Cl)cn1 | 5.29
Cc1ccc(O)c(C(=O)N2CCOCC2c2c(C)n[nH]c2C)c1 (stereo not drawn) | 1.563
CNC(=O)[C@H]1C[C@H]2OCC[C@H]2N(Cc2ccc(F)cc2)C1 | 33

— ChEMBL document CHEMBL4513216, “Probing the Open Global Health Chemical Diversity Library for Multistage-Active Starting Points for Next-Generation Antimalarials” (ACS Infect Dis, 2020)
